# According to PubChem BioAssay (NCATS):
# Values joined by “and” are separate entries in the source; they are usually repeats but may differ in a detail not shown here. Equal entries are not always repeated. Inconclusive results are not listed. A number with no mark means an inactive call. Active and inactive are the calls of the source. Calls follow the shape of the dose curve; as a rule, active = well fitted cell-killing curve with a large enough effect; inconclusive = small, poorly fitted or top-dose-only effect; inactive = flat fitted curve, though single readings scatter.
# Assay: qHTS of pediatric cancer cell lines to identify multiple opportunities for drug repurposing: Primary screen for Rh18 cells (AID 1347102); also: nearly all actives have a fitted effect of over 65% in size
# Conditions: Rh18 rhabdomyosarcoma viability, CellTiter-Glo luminescence, 48 h; series mostly up to 46 µM; activity change, negative = cytotoxic: at the top concentration
# Description: Drug repurposing or repositioning has been offered as a strategy for drug development in oncology programs. This approach has special potential for childhood cancers and other rare or orphan diseases, where the expected return on new drug development has been a disincentive to pharmaceuticals.
# In this project we exploit the poly-pharmacology of drugs to discover new indications via phenotypic screening of a panel of 19 well-characterized cell lines derived from solid tumors seen in children and adolescents. The goal is to identify approved drugs with previously unrecognized anticancer properties that has the potential to reveal new mechanisms and biological processes involved in carcinogenesis or drug resistance. We employed a titration-based paradigm (quantitative high-throughput screening or qHTS), where all compounds were tested at multiple concentrations for their effect on cell viability. Concentration-response curves (CRCs) were derived directly from the primary screen, and both potency and efficacy values were used to identify compounds with robust bioactivity profiles. We screened the NIH Chemical Genomics Center (NCGC) Pharmaceutical Collection (NPC) and Mechanism Interrogation Plate (MIPE) small molecule collections of approved and investigational compounds against these cell lines; and measured metabolically active cells after 48 hours of compound treatment as a proxy for cell viability.
# Assay Submitter: Nathalia J. Martinez, National Center for Advancing Translational Sciences, National Institutes of Health, Rockville, MD, USA; email: natalia.martinez@nih.gov
# [1] Shen, M et al. Quantitative high-throughput phenotypic screening of pediatric cancer cell lines identifies multiple opportunities for drug repurposing. Oncotarget 2017 Dec 19;9(4):4758-4772. PMID 29435139.
# The cells were obtained from University of North Carolina (UNC), Pediatric Preclinical Testing Program (PPT), and Coriell Institute (CI).
# qHTS cell viability assay:
# Cells were assayed in growth media at a density of 500-1,000 cells/well. Five microliters of cells were dispensed into 1,536-well, white, solid-bottom, TC-treated plates (Greiner Bio One) using a multidrop dispenser and incubated at 37 degrees C, 5% CO2, under a humidified atmosphere for 5 hours. Twenty-three nanoliters of compounds and controls (neutral control DMSO or positive control bortezomib at final concentration of 2.3 µM) were subsequently transferred by Kalypsys pintool. For primary screens, the MIPE collection was tested at 11-point dilutions (final concentrations range from 0.78 nM to 46 µM) and the NPC collection at 8-point dilutions (final concentrations range from 0.59 nM to 46 µM). Compounds tested in follow-up screens were assayed at 11-point dilutions. Cells were incubated for 48 hours, followed by addition of 3 µL of CellTiter-Glo (Promega). After a 15 min incubation at room temperature, samples were analyzed for luminescence intensity using a ViewLux High-throughput CCD imager equipped with clear filters.
# % is scaled to controls: 0 for no effect and ±100 for the full control effect; potency is read from the fitted curve at half-maximal effect.
Structure (SMILES),"activity change, negative = cytotoxic",Potency
Cc1ccc([C@@H]2O[C@H](CO)[C@@H](O)[C@H](O)[C@@H]2O)cc1Cc1ccc(-c2ccc(F)cc2)s1,-15%,–
Cc1ccc(C(=O)Nc2cccc(C(F)(F)F)c2)cc1Nc1nc(-c2cccnc2)nc2c1cnn2C,–,20.9 µM (active)
CN(C)c1cc(NC(=O)CNC(C)(C)C)c(O)c2c1C[C@@H]1C[C@H]3[C@H](N(C)C)C(=O)C(C(N)=O)=C(O)[C@@]3(O)C(=O)C1=C2O,-9.15%,–
CCC(=O)NC[C@H](Cc1ccc(OCCc2nc(-c3ccccc3)oc2C)cc1)NC(C)=CC(=O)c1ccc(C(F)(F)F)cc1,-22.4%,–
Clc1ccc(-c2nc3sccn3c2C=NOCc2ccc(Cl)c(Cl)c2)cc1,8.65%,–
O=c1c(-c2ccc(O)cc2)coc2cc(O[C@@H]3O[C@H](CO)[C@H](O)[C@H](O)[C@H]3O)ccc12,-4.37%,–
CC1(C)CCC(CN2CCN(c3ccc(C(=O)NS(=O)(=O)c4ccc(NCC5CCOCC5)c([N+](=O)[O-])c4)c(Oc4cnc5[nH]ccc5c4)c3)CC2)=C(c2ccc(Cl)cc2)C1,–,10.5 µM (active)
O=C(CCN1CCN(C(=O)OCc2cc(Cl)cc(Cl)c2)CC1)c1ccc2[nH]c(=O)oc2c1,10.7%,–
C[C@H]1[C@H](NC(=O)C(=NOC(C)(C)C(=O)O)c2csc(N)n2)C(=O)N1S(=O)(=O)O,30%,–
CCc1ccc(C=C2SC(=S)NC2=O)cc1,-4.14%,–
CCn1cc(C(=O)O)c(=O)c2ccc(C)nc21,–,inactive
O=C(O)CCc1nc(-c2ccccc2)c(-c2ccccc2)o1,-0.35%,–
CC(C)n1nc(-c2ccc3oc(N)nc3c2)c2c(N)ncnc21,–,0.235 µM (active)
COc1ccc(C2Sc3ccccc3N(CCN(C)C)C(=O)C2OC(C)=O)cc1 (stereo not given),-4.69%,–
N[C@H](CSC(c1ccccc1)(c1ccccc1)c1ccccc1)C(=O)O,2.04%,–
OC[C@@H](O)[C@H](O)[C@H](O)[C@@H](O)CO,–,inactive
CCOC1OC(=O)C[C@H]1NC(=O)[C@@H]1CCCN1C(=O)[C@@H](NC(=O)c1ccc(N)c(Cl)c1)C(C)(C)C (stereo not given in full),-7.9%,–
NC1=N[C@@]2(c3cc(NC(=O)c4ccc(F)cn4)ccc3F)COC[C@@H]2CS1,-14.8%,–
O=C1C(Cl)=C(NCCN2CCOCC2)C(=O)c2ncccc21,–,2.35 µM (active)
C[N+]1(C)[C@@H]2CC(OC(=O)[C@H](CO)c3ccccc3)C[C@H]1[C@H]1O[C@@H]12 (stereo not given in full),15.8%,–

Structure (SMILES),"activity change, negative = cytotoxic",Potency
O=C(CCCCCCC(=O)Nc1ccccc1)NO,–,2.99 µM (active) and 4.18 µM (active)
N#C[C@H]1C[C@H]2C[C@@H]2N1C(=O)[C@@H](N)C12CC3CC(CC(O)(C3)C1)C2,-17.7%,–
O=C(NCCN1CCOCC1)c1ccc(Cl)cc1,16%,–
C[C@]12CC[C@@H]3c4ccc(O)cc4CC[C@H]3[C@H]1C[C@@H](O)[C@H]2O,-2.02%,–
COc1ccc(-c2coc3cc(O)cc(O)c3c2=O)cc1,19.3%,–
CC(C)(C(=O)NCC(F)(F)C(F)(F)F)C(=O)N[C@@H]1C(=O)Nc2ccccc2-c2ccccc21,-18.8%,–
CC[C@H]1OC(=O)[C@H](C)[C@@H](O[C@H]2C[C@@](C)(OC)[C@@H](O)[C@H](C)O2)[C@H](C)[C@@H](O[C@@H]2O[C@H](C)C[C@H](N(C)C)[C@@H]2O)[C@](C)(O)C[C@@H](C)CN(C)[C@H](C)[C@@H](O)[C@]1(C)O,8.29%,–
CN1C[C@H]2c3ccccc3Oc3ccc(Cl)cc3[C@@H]2C1,–,inactive
CC1(C)CCC[C@@]2(C)[C@@H]1CC[C@@]1(C)OC(=O)C[C@H]21,-6.76%,–
CC(C)NCC(O)COc1cccc2[nH]ccc12 (stereo not given),-2.04%,–
CCN(CC)CCNC(=O)c1ccc(N)cc1,-0.183%,–
COc1ccc(-c2coc3cc(O)ccc3c2=O)cc1,7.08%,–
O=c1cc(-c2ccccc2)oc2cc(O)cc(O)c12,22.9%,–
COC(=O)[C@@H]1[C@H]2C[C@H]3c4[nH]c5ccccc5c4CCN3C[C@@H]2CC[C@@H]1O,-1.14%,–
CC(C)(C)COc1ccc(-n2cc(C(=O)O)cn2)cc1C#N,1.07%,–
CC(C)OC(=O)C(C)(C)Oc1ccc(C(=O)c2ccc(Cl)cc2)cc1,–,inactive
O=C(CCc1ccc(O)cc1)c1c(O)cc(O)cc1O[C@@H]1O[C@H](CO)[C@H](O)[C@H](O)[C@H]1O,-2.32%,–
NC(=O)c1cccc(-c2cc(Nc3ccc(OC(F)(F)F)cc3)ncn2)c1,31.5%,–
O=C1C[C@@H](c2ccc(O)cc2)Oc2cc(O)cc(O)c21,21.1%,–
COc1cc(O)c2c(c1)C(=O)c1cc(C)cc(O)c1C2=O,5.97% [at 16.1 µM],–
